Screening results (PubChem BioAssay)
NOD2-RIPK2 inh: inhibitors of human NOD2-RIPK2 interaction. CHO BLA complementation NOD2-RIPK2, CCF4 ratio. hit rate 0.38% among 360,000. inhibition, % at 4.98 µM. O43353; in the data active = inhibition above about 21%
TLR4-MyD88 BLA: blocks binding of human TLR4 to MyD88. O00206+Q99836. HeLa CL3-4 TLR4/MyD88 BLA complementation, FRET ratio. inhibition, % at 8.4 µM. hit rate 0.18% among 200,000. AID 861; in the data active = inhibition above about 25%
TLR9-MyD88 inh: TLR9-MyD88 interaction inhibition. CHO BLA complementation TLR9-MyD88, CCF4 FRET ratio. inhibition, % at 4.98 µM. hit rate 0.21% among 340,000. Q9NR96+Q99836;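 active = inhibition above the mean over all tested compounds plus 3 SD, cut at about 21% in these data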
Exocytosis inh: blocks lytic granule exocytosis | AID 651702 | hit rate 0.66% among 360,000 | TALL-104 LAMP-1 surface exposure, flow cytometry; cells stimulated with thapsigargin and PMA | inhibition, % at 10 µM;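 active = inhibition above about 55%, limit read from the data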
PRMT1 inh: inhibitors of human PRMT1 | recombinant PRMT1, activity-based probe fluorescence polarization | Q99873 | hit rate 1.3% among 370,000 | AID 652257 | inhibition, % at 2.79 µM;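 active = inhibition above about 21% made by adding two undisclosed values, limit read from the data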
Target sequence (Q99873 whole entry, looked up): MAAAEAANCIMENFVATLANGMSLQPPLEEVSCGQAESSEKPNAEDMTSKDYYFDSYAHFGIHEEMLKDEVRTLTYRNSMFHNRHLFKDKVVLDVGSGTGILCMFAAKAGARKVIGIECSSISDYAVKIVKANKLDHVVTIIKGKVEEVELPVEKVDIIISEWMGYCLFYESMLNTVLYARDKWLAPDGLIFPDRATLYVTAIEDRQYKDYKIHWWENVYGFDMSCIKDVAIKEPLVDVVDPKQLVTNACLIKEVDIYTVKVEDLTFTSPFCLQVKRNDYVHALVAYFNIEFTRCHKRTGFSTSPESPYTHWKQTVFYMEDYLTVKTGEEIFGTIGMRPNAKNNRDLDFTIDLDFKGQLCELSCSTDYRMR
ABHD5 PLIN5 PPI: inhibitors of human ABHD5-perilipin-5 interaction; Q00G26+Q8WTS1; Split G. princeps luciferase complementation, luminescence, 4 h; inhibition, % at 4 µM; hit rate 0.78% among 360,000; AID 602281;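 active = inhibition above the mean inhibition across every tested compound plus 3 SD, cut at about 22% in these data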
PRMT1 inh conf: PRMT1 (human) inhibition, FP confirmation. shares compounds with PRMT1 inh. recombinant His-PRMT1, activity-based probe fluorescence polarization. inhibition, % at 2.79 µM. hit rate 42% among 3,300;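 active = mean inhibition across replicates above the hit cutoff derived for the earlier primary screen, cut at about 22% in these data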
Numbers stand for hits. A selection: hits, their analogues and other compounds. The true share with any hit is near 2.6%.

What do the screens show for `Cc1cccc(N2C(=O)CC(Sc3ncn[nH]3)C2=O)c1` (stereo not given)?
NOD2-RIPK2 inh: inactive; TLR4-MyD88 BLA: inactive; TLR9-MyD88 inh: inactive; Exocytosis inh: inactive; PRMT1 inh: 58; ABHD5 PLIN5 PPI: inactive; PRMT1 inh conf: 55

How did Cc1ccc(/C=C2\C(=O)NC(=O)N2C)o1 do in these assays?
NOD2-RIPK2 inh: inactive; TLR9-MyD88 inh: inactive; Exocytosis inh: inactive; PRMT1 inh: 36; ABHD5 PLIN5 PPI: inactive; PRMT1 inh conf: 37

What do the screens show for `O=C(O)c1ccc(-n2cccc2/C=C2/NC(=O)N(c3cccc(Cl)c3)C2=O)cc1`?
NOD2-RIPK2 inh: inactive; TLR4-MyD88 BLA: inactive; TLR9-MyD88 inh: inactive; Exocytosis inh: inactive; PRMT1 inh: 28.7; ABHD5 PLIN5 PPI: inactive; PRMT1 inh conf: inactive

What do the screens show for `COc1ccc(N)cc1CN1CCN(c2ncc(Cc3ccccc3)cn2)CC1`?
PRMT1 inh: inactive

Results for C/C=C\C=C/C(=O)Nc1cccc(C2=NOC3(C2)C[C@@H](C(N)=O)N(C(=O)CCCCC)C3)c1 (stereo not given in full) ?
NOD2-RIPK2 inh: inactive; TLR9-MyD88 inh: inactive; Exocytosis inh: inactive; PRMT1 inh: 25.1; ABHD5 PLIN5 PPI: inactive; PRMT1 inh conf: 64.6

How did O=C1C(=Cc2ccc(Cl)cc2)Cc2ccccc21 do in these assays?
NOD2-RIPK2 inh: inactive; Exocytosis inh: inactive; PRMT1 inh: inactive; ABHD5 PLIN5 PPI: inactive

How did O=C(Nc1ccc2nc(-c3ccco3)c(-c3ccco3)nc2c1)N1CCCCCC1 do in these assays?
TLR4-MyD88 BLA: inactive

What do the screens show for `O=[N+]([O-])c1ccccc1C=Nn1c(-c2cc(-c3ccccc3)n[nH]2)n[nH]c1=S`?
PRMT1 inh: 42; PRMT1 inh conf: inactive

How did O=C(O)c1cc(-c2ccco2)nc2cc3ccccc3cc12 do in these assays?
NOD2-RIPK2 inh: inactive; TLR9-MyD88 inh: inactive; Exocytosis inh: inactive; PRMT1 inh: 26.1; ABHD5 PLIN5 PPI: inactive; PRMT1 inh conf: 22.4

What do the screens show for `C[C@@H]1CN([C@@H](C)CO)C(=O)CCCn2cc(nn2)CO[C@H]1CN(C)C(=O)Nc1cccc(F)c1`?
PRMT1 inh: inactive

How did O=C(CSc1ccccn1)c1ccc(F)cc1 do in these assays?
NOD2-RIPK2 inh: inactive; TLR4-MyD88 BLA: inactive; TLR9-MyD88 inh: inactive; Exocytosis inh: inactive; PRMT1 inh: 27; ABHD5 PLIN5 PPI: inactive; PRMT1 inh conf: 24

How did O=S(=O)(c1ccc(C(F)(F)F)cc1)N1CCCc2nc(-c3ccccc3)ccc21 do in these assays?
PRMT1 inh: inactive

Results for C/C=C\C=C/C(=O)Nc1cccc(C2=NOC3(C2)C[C@H](C(N)=O)N(C(=O)Cc2ccc([N+](=O)[O-])cc2)C3)c1 (stereo not given in full) ?
NOD2-RIPK2 inh: inactive; TLR9-MyD88 inh: inactive; Exocytosis inh: inactive; PRMT1 inh: 42.3; ABHD5 PLIN5 PPI: inactive; PRMT1 inh conf: 51.5

How did Cc1nc(SCc2ccc(O)c([N+](=O)[O-])c2)c([N+](=O)[O-])[nH]1 do in these assays?
NOD2-RIPK2 inh: inactive; TLR9-MyD88 inh: inactive; Exocytosis inh: inactive; PRMT1 inh: 35.4; ABHD5 PLIN5 PPI: inactive; PRMT1 inh conf: inactive

What do the screens show for `CCCN=C1N/C(=C\c2ccco2)C(=O)N1c1ccccc1`?
NOD2-RIPK2 inh: inactive; TLR4-MyD88 BLA: inactive; TLR9-MyD88 inh: inactive; Exocytosis inh: inactive; PRMT1 inh: inactive; ABHD5 PLIN5 PPI: inactive

How did CC(C)CC1=NN2C(=N)/C(=C\c3coc4ccccc4c3=O)C(=O)N=C2S1 do in these assays?
NOD2-RIPK2 inh: inactive; TLR4-MyD88 BLA: inactive; TLR9-MyD88 inh: inactive; Exocytosis inh: inactive; PRMT1 inh: 34; ABHD5 PLIN5 PPI: inactive; PRMT1 inh conf: 48

Results for CCOC(=O)[C@]12CCCC=C1N(CCCOC)C(=O)[C@@H]2CC(=O)NCCc1ccccc1OC ?
PRMT1 inh: inactive

How did Cc1[nH]c2ccccc2c1/C=N/NC(=O)c1ccccc1 do in these assays?
NOD2-RIPK2 inh: inactive; TLR9-MyD88 inh: inactive; Exocytosis inh: inactive; PRMT1 inh: inactive; ABHD5 PLIN5 PPI: inactive

How did Cc1cccc(C)c1Nc1n[nH]c(=S)s1 do in these assays?
NOD2-RIPK2 inh: inactive; TLR9-MyD88 inh: inactive; Exocytosis inh: inactive; PRMT1 inh: 32; ABHD5 PLIN5 PPI: inactive; PRMT1 inh conf: inactive

What do the screens show for `Cc1ccc(C)c(N2CCN(c3nc4ccccc4c(=O)n3Cc3ccccc3)CC2)c1`?
NOD2-RIPK2 inh: inactive; TLR4-MyD88 BLA: inactive; TLR9-MyD88 inh: inactive; Exocytosis inh: inactive; PRMT1 inh: inactive; ABHD5 PLIN5 PPI: inactive

What do the screens show for `O=C(CC1SC(=O)NC1=O)Nc1ccc(Cl)cc1` (stereo not given)?
NOD2-RIPK2 inh: inactive; TLR4-MyD88 BLA: inactive; TLR9-MyD88 inh: inactive; Exocytosis inh: inactive; PRMT1 inh: 40; ABHD5 PLIN5 PPI: inactive; PRMT1 inh conf: 39

What do the screens show for `Cc1sc2nc(SCC(=O)Nc3cccc(S(N)(=O)=O)c3)[nH]c(=O)c2c1C`?
NOD2-RIPK2 inh: inactive; TLR9-MyD88 inh: inactive; Exocytosis inh: inactive; PRMT1 inh: 26.6; ABHD5 PLIN5 PPI: inactive; PRMT1 inh conf: inactive

Results for COc1ccc(COc2cc(-c3cccc(OC)c3)nc3ccc(NC(C)=O)cc23)cc1 ?
NOD2-RIPK2 inh: inactive; TLR4-MyD88 BLA: inactive; TLR9-MyD88 inh: inactive; Exocytosis inh: inactive; PRMT1 inh: inactive; ABHD5 PLIN5 PPI: inactive

How did O=c1[nH]c2ccc(Cl)cc2c(-c2ccccc2)c1SC(=S)N1CCCCC1 do in these assays?
NOD2-RIPK2 inh: inactive; TLR4-MyD88 BLA: inactive; TLR9-MyD88 inh: inactive; Exocytosis inh: inactive; PRMT1 inh: 44; ABHD5 PLIN5 PPI: inactive; PRMT1 inh conf: 24

What do the screens show for `C#CCN(Cc1cccc(F)c1)C(=O)c1nnc2c3ccccc3n(S(=O)(=O)c3ccc(C)cc3)c2n1`?
PRMT1 inh: inactive

Results for CS(=O)(=O)c1ccc2nc(NC(=O)c3ccc(NS(=O)(=O)c4ccc(F)c(F)c4)cc3)sc2c1 ?
NOD2-RIPK2 inh: inactive; TLR9-MyD88 inh: inactive; Exocytosis inh: inactive; PRMT1 inh: inactive; ABHD5 PLIN5 PPI: inactive

What do the screens show for `C=CC[n+]1c(/C=C2\C=Cc3cc(C)ccc3N2CC)ccc2ccccc21`?
NOD2-RIPK2 inh: inactive; TLR4-MyD88 BLA: inactive; TLR9-MyD88 inh: inactive; Exocytosis inh: inactive; PRMT1 inh: inactive; ABHD5 PLIN5 PPI: inactive
